Inconclusive results are not listed. Activity calls are given as the source filed them. Unless noted, calls come from the whole dose curve; as a rule, active = well fitted inhibition curve with a large enough effect; inconclusive = small, poorly fitted or top-dose-only effect; inactive = flat fitted curve, though single readings scatter.

Test [1] is described as follows: qHTS for identification of novel therapeutic agents for treatment of microphthalmiaassociated transcription factor (MiT) renal cell carcinoma (RCC) (AID 1963991; calls by dose curve). Particulars: CellTiter-Glo, 48 h; for z-score: stronger effect = lower value; for Potency: active = Z-AUC below -0.8 in all three lines. The procedure, abridged:
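Three TFE3-fusion RCC cell lines (UOK109, UOK124, UOK145), 500 cells/well, were exposed to the 1912-compound MIPE 4.0 library for 48 hours at 37 C. Viability was read by CellTiter-Glo luminescence, normalised to DMSO (100%) and empty wells (0%), with 11-concentration curve fits.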

Test [2] can be described thus: qHTS profiling for inhibitors of Plasmodium falciparum proliferation (AID 504749).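 For activity, negative = inhibition: 0% = DMSO vehicle and full inhibition = artemisinin control.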 Note: nearly all actives have a fitted effect of over 60% in size. Conditions: P. falciparum in erythrocytes, SYBR Green DNA, 72 h. In short, it runs like this: (§1)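 Three-day growth assay of blood-stage parasites in erythrocytes (0.3% parasitemia, 2.5% hematocrit) at 37 C, 5% CO2, quantified by SYBR Green DNA staining after overnight detergent lysis.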

Test [3] concerns 3D7. The test is described as above. Particulars: P. falciparum in erythrocytes, SYBR Green DNA, 72 h; series mostly up to 28.7 µM. The procedure, abridged:
as §1

The test system of test [4] is 7G8. The description is as above. Particulars: P. falciparum in erythrocytes, SYBR Green DNA, 72 h; series mostly up to 28.7 µM. In short, it runs like this: as §1
Test [5] deals with AA1029. Described as above. Conditions: P. falciparum in erythrocytes, SYBR Green DNA, 72 h; series mostly up to 28.7 µM. In short, it runs like this:
as §1

Test [6] has as its system AS120. Described as above. Conditions: P. falciparum in erythrocytes, SYBR Green DNA, 72 h; series mostly up to 28.7 µM. The procedure, abridged: as §1
Test [7] deals with ATS189. Described as above. Particulars: P. falciparum in erythrocytes, SYBR Green DNA, 72 h; series mostly up to 28.7 µM. In short, it runs like this:
as §1

For test [8], the system named is ATS95. The description is as above. Particulars: P. falciparum in erythrocytes, SYBR Green DNA, 72 h; series mostly up to 28.7 µM. The procedure, abridged: as §1
The test system of test [9] is C2A. Described as above. Particulars: P. falciparum in erythrocytes, SYBR Green DNA, 72 h; series mostly up to 28.7 µM. In short, it runs like this:
as §1

The subject of test [10] is CP185. Described as above. Conditions: P. falciparum in erythrocytes, SYBR Green DNA, 72 h; series mostly up to 28.7 µM. The procedure, abridged: as §1
The subject of test [11] is CP191. The description is as above. Particulars: P. falciparum in erythrocytes, SYBR Green DNA, 72 h; series mostly up to 28.7 µM. In short, it runs like this: as §1
Test [12] deals with CP192. The description is as above. Particulars: P. falciparum in erythrocytes, SYBR Green DNA, 72 h; series mostly up to 28.7 µM. In short, it runs like this:
as §1

The test system of test [13] is CP194. Described as above. Conditions: P. falciparum in erythrocytes, SYBR Green DNA, 72 h; series mostly up to 28.7 µM. The procedure, abridged: as §1
Test [14] deals with CP201. The test is described as above. Conditions: P. falciparum in erythrocytes, SYBR Green DNA, 72 h; series mostly up to 28.7 µM. The procedure, abridged:
as §1

The test system of test [15] is CP203. Described as above. Particulars: P. falciparum in erythrocytes, SYBR Green DNA, 72 h; series mostly up to 28.7 µM. In short, it runs like this:
as §1

The subject of test [16] is CP211. The test is described as above. Particulars: P. falciparum in erythrocytes, SYBR Green DNA, 72 h; series mostly up to 28.7 µM. The procedure, abridged: as §1
For test [17], the system named is CP215. The description is as above. Particulars: P. falciparum in erythrocytes, SYBR Green DNA, 72 h; series mostly up to 28.7 µM. In short, it runs like this:
as §1

The subject of test [18] is CP217. The test is described as above. Conditions: P. falciparum in erythrocytes, SYBR Green DNA, 72 h; series mostly up to 28.7 µM. In short, it runs like this:
as §1

Test [19] relates to CP237. The description is as above. Particulars: P. falciparum in erythrocytes, SYBR Green DNA, 72 h; series mostly up to 28.7 µM. The procedure, abridged:
as §1

Test [20] relates to CP238. The test is described as above. Conditions: P. falciparum in erythrocytes, SYBR Green DNA, 72 h; series mostly up to 28.7 µM. The procedure, abridged:
as §1

The mark [21] stands for this setting: TFE3-RCC UOK109 viability, measured here: UOK109 Z-AUC.
Where [22] appears, read: TFE3-RCC viability, measured here: UOK124 Z-AUC.
The mark [23] stands for this setting: TFE3-RCC viability, measured here: UOK145 Z-AUC.
Setting [24] is: at 28.7 µM (top of the series), parasite line A.
[25] abbreviates: at 28.7 µM (top of the series), parasite line B.
Potency is the fitted concentration of half-maximal effect.

As for `CN1C(C(=O)Nc2ccccn2)=C(O)c2sccc2S1(=O)=O`, the z-score in [1] (setting [21]) was found to be 1.14; in [1] (setting [22]), 0.504; in [1] (setting [23]) it was 0.557. The activity, negative = inhibition in test [2] (at 12.8 µM (top of the series), parasite line A) is -2.2% (inactive); in test [2] (at 12.8 µM (top of the series), parasite line B), -4.64% (inactive). In addition, the Potency entry in [3], in test [4], in [5], in test [6], in test [7] and in test [8] was “inactive” throughout. Moreover, the Potency entry in test [9], in test [10], in test [11], in test [12], in test [13] and in [14] was “inactive” in each case. For the same molecule, the Potency entry in [15], in [16], in [17], in test [18], in test [19] and in test [20] was “inactive” each time.
As for `CC1Cc2ccccc2N1NC(=O)c1ccc(Cl)c(S(N)(=O)=O)c1` (centres undefined), the results for the z-score in test [1] (setting [21]), in test [1] (setting [22]) and in test [1] (setting [23]) were 0.928, 0.508 and 0.493, respectively.
With `CC(C)c1nc(CN(C)C(=O)N[C@H](C(=O)N[C@@H](Cc2ccccc2)C[C@H](O)[C@H](Cc2ccccc2)NC(=O)OCc2cncs2)C(C)C)cs1`, the z-score in [1] (setting [21]) was -0.114; in test [1] (setting [22]), -0.388; in test [1] (setting [23]), 0.0556.
Turning to `O=c1c(O)c(-c2ccc(O)cc2O)oc2cc(O)cc(O)c12`, the z-score was 0.0602 in test [1] (setting [21]), 0.591 in test [1] (setting [22]) and -0.0945 in [1] (setting [23]).
For the molecule `CCOC(=O)C1=C(O)C(=O)N(Cc2ccccc2)C1`, the z-score in test [1] (setting [21]) came out at 0.919; in test [1] (setting [22]) it was 0.303; in [1] (setting [23]) it was 0.693.
In the same order, the values of `C[C@@H](c1ncncc1F)[C@](O)(Cn1cncn1)c1ccc(F)cc1F` are 0.104, 0.588 and 0.181.
Consider `CC[C@]1(O)C[C@H]2CN(CCc3c([nH]c4ccccc34)[C@@](C(=O)OC)(c3cc4c(cc3OC)N(C=O)[C@H]3[C@@](O)(C(=O)OC)[C@H](OC(C)=O)[C@]5(CC)C=CCN6CC[C@]43[C@@H]65)C2)C1`, for which the Potency in test [1] (TFE3-RCC UOK109 viability) is 66.2 nM (active); in [2] (parasite line A), 2240 nM (active); in [4], 141 nM (active); in test [5], 2510 nM (active); in [6], 3550 nM (active); in test [8], 2510 nM (active). Moreover, the Potency is 2000 nM (active) in [9]; 1580 nM (active) in test [10]; 2240 nM (active) in test [11]; 1690 nM (active) in test [13]; 2130 nM (active) in [16]; 4470 nM (active) in test [18]. Further, the Potency in test [19] is 50.1 nM (active); in test [20], 2240 nM (active). For the same molecule, the z-score in test [1] (setting [21]) is -0.827; in test [1] (setting [22]) it was -2.28; in test [1] (setting [23]), -0.98.
`Nc1ccn([C@@H]2O[C@H](CO)[C@@H](O)C2O)c(=O)n1` (some centres undefined): the z-score in [1] (setting [21]) worked out at 0.798; in test [1] (setting [22]), 0.809; in test [1] (setting [23]), 0.948. Further, the activity, negative = inhibition in test [2] (setting [24]) was 12.2% (inactive); in [2] (setting [25]), 0.749% (inactive). The Potency entry in [3], in test [4], in test [5], in test [6], in test [7] and in test [8] was “inactive” throughout. In addition, the Potency result in test [9], in test [10], in test [11], in test [12], in [13] and in test [14] was “inactive” throughout. In addition, the Potency result in test [15], in test [16], in test [17], in [18], in [19] and in [20] was “inactive” throughout.
For `CCN(CC)CCOc1ccc(Nc2ncc3cc(-c4c(Cl)cccc4Cl)c(=O)n(C)c3n2)cc1`, the Potency in [1] (TFE3-RCC UOK109 viability) is 11.8 nM (active). The z-score in test [1] (setting [21]) is -2.53; in [1] (setting [22]), -3.17; in [1] (setting [23]), -2.04.
For the molecule `CCOC(=O)C1=C[C@@H](OC(CC)CC)[C@H](NC(C)=O)[C@@H](N)C1`, the z-score amounted to 0.372 in [1] (setting [21]), 0.178 in [1] (setting [22]) and 0.414 in test [1] (setting [23]).
Taken in the same sequence, the figures for `CC(C)Oc1ccc2c(=O)c(-c3ccccc3)coc2c1` were 0.973, 0.495 and -0.312.
As for `O=C(NCCO[N+](=O)[O-])c1cccnc1`, the z-score in test [1] (setting [21]) was determined as 1.2; in test [1] (setting [22]) it was 0.824; in test [1] (setting [23]) it was 0.646. The activity, negative = inhibition in [2] (setting [24]) was 22.6% (inactive); in test [2] (setting [25]), 3.27% (inactive). The Potency entry in test [3], in [4], in [5], in test [6], in test [7] and in test [8] was “inactive” in each case. The Potency result in test [9], in test [10], in test [11], in test [12], in test [13] and in [14] was “inactive” in each case. Further, the Potency result in [15], in [16], in test [17], in [18], in [19] and in test [20] was “inactive” in each case.
`C[C@@H](N)C1CCC(C(=O)Nc2ccncc2)CC1` (some centres undefined): the z-score came to 1.67 in test [1] (setting [21]), 0.534 in [1] (setting [22]) and 0.866 in test [1] (setting [23]).

The record behind these values is PubChem BioAssay (NCATS).
